# Assay outcomes deposited in PubChem by Corson Lab, School of Medicine, Indiana University.
# FECH block – blocks human mitochondrial ferrochelatase activity; purified FECH, Ni-mesoporphyrin absorbance 550 nm; calls only at 10 µM (by protocol); AID 1671448; hit rate 3.3% among 20,000; P22830;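 active = enzyme reaction rate more than 3 SD below the solvent-only control wells on the same plate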;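 note: lower slope than DMSO wells means FECH inhibition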
# Target sequence (P22830 whole entry, looked up): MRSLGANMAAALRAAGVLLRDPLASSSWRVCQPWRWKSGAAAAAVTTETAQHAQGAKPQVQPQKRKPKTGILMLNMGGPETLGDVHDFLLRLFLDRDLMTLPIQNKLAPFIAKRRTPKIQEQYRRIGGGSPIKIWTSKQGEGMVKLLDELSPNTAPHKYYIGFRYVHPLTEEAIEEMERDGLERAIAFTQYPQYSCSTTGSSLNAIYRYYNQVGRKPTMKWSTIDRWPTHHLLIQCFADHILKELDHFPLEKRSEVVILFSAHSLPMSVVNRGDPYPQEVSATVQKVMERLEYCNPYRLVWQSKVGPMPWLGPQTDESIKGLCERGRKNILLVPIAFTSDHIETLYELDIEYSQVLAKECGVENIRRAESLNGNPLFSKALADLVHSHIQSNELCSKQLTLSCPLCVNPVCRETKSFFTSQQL
# Numbers without * were called inactive; i = inactive; + = active, no number. Shown is part of a subset that was picked to be rich in hits.
SMILES,FECH block
CC(C)c1cc(=O)n2[nH]c(CNc3cccc(C(F)(F)F)c3)nc2n1,+
CCN1C(SCC(=O)Nc2cc(Cl)ccc2C)=NS(=O)(=O)c2ccccc21,i
CCCC(=O)N(Cc1nc2nc(C)c(Cl)c(C)n2n1)c1ccc(C)cc1,i
COc1cccc(C(=O)N(Cc2nc3nc(C)cc(C)n3n2)c2ccc(Cl)cc2)c1,i
Cc1ccc(N(Cc2nc3nc(C)cc(C)n3n2)S(=O)(=O)c2ccc(C)cc2)cc1,i
COc1ccccc1NC(=O)Nc1nc(CC(=O)Nc2c(C)cccc2C)cs1,i
O=C1CN(Cc2cccc(C(F)(F)F)c2)S(=O)(=O)c2ccccc2N1Cc1ccccc1,i
CCN(Cc1nc(COC)no1)C(=O)c1cc(-c2ccccc2)nn1C,i
Cc1ncc(-c2c(-c3ccccc3)ncn2CCN2CCCOC2=O)[nH]1,+
Cc1cc(C)n2nc(CN(C(=O)C3CCCCC3)c3ccc(Cl)cc3)nc2n1,+
Cc1ccc(C(=O)Nc2nc3n(n2)C(c2ccccc2Cl)C=C(c2ccc(C)cc2)N3)cc1 (stereo not drawn),i
CC(C)(C)c1ccc(-c2nc3nc(CN4CCN(c5ccc(F)cc5)CC4)cc(=O)n3[nH]2)cc1,i
CCc1ccc2c(c1)-c1ccccc1S(=O)(=O)N2CC(=O)NCc1cccnc1,+
Cc1ccc(CN2CCN(CC(=O)Nc3ccccc3F)S2(=O)=O)cc1,i
CCc1c(C)nc2ncnn2c1Sc1ccc(NC(=O)Nc2cc(OC)ccc2OC)cc1,i
Cc1cccc(-c2cc(N3CCN(S(=O)(=O)c4ccc(CC(C)C)cc4)CC3)ncn2)c1,+
Cc1ccc(C(C)NC(=O)CN2CCC(O)(CN3CCCC3)CC2)cc1 (stereo not drawn),+
CCN1C(SCC(=O)NCc2ccc(C)cc2)=NS(=O)(=O)c2ccccc21,+
Cc1cccc(N2CCN(C(=O)Cn3c(=O)c4cnc(-c5ccccc5)nc4n(C)c3=O)CC2C)c1 (stereo not drawn),i
O=C(NCCN1CCCC(c2ccccc2)C1)c1ncc[nH]1 (stereo not drawn),i
COc1ccc(NC(=O)c2cc(-c3ccc(OC)c(S(N)(=O)=O)c3)n[nH]2)cc1,i
CCc1ccccc1NC(=O)CN1CCN(Cc2ccc(F)cc2Cl)S1(=O)=O,i
CCCC(=O)Nc1nc2n(n1)C(c1ccccc1Cl)C=C(c1ccc(C)cc1)N2 (stereo not drawn),i
Cc1nc(NC(=O)NCc2cccc(C(F)(F)F)c2)nn1C,i
Cc1ccc(-c2ncc3c(=O)n(CCc4c(C)noc4C)c(=O)n(C)c3n2)cc1,i
SMILES,FECH block
O=C(Cn1nc(N2CCN(c3ccc(F)cc3)CC2)ccc1=O)NCCCc1ccco1,i
COC(=O)CNS(=O)(=O)c1cc(N2C(=O)CCS2(=O)=O)ccc1OC,i
O=C(Cn1cncn1)N1CCOc2c(O)cc(-c3cccc(Cl)c3)cc2C1,i
c1ccc2c(CN3CCCCC3CCn3ccnc3)ccnc2c1 (stereo not drawn),+
Cc1ccc(CN(C)C(=O)c2c[nH]c3ccccc23)o1,i
COc1ccc(Nc2cc(C)nc(N3CCN(S(=O)(=O)c4cccc(Cl)c4)CC3)n2)cc1,i
Cc1ccc(Cl)cc1N1CCN(C(=O)C2CCCN(c3ncnc4c3nc3n4CCCCC3)C2)CC1 (stereo not drawn),i
CCC(NC(=O)c1cc2ncccn2n1)c1nc(C)c(C)s1 (stereo not drawn),i
CCOC(=O)c1cc2ccsc2n1CC(=O)Nc1ccccc1C(=O)OC,i
CCc1cnc(C)nc1N(C)Cc1nc2ccsc2c(=O)[nH]1,i
CC(=O)CN(c1nc2nc(C)cc(C)n2n1)S(=O)(=O)c1ccc(C)cc1,i
C=CCN(Cc1ccco1)Cc1c(C)cc(C)c(CO)c1C,i
O=C1CN(Cc2ccc(F)cc2)S(=O)(=O)c2ccccc2N1Cc1ccc(Cl)cc1,i
CCCN(CCC)c1ncc(NS(=O)(=O)c2ccc(C(C)C)cc2)cc1C(=O)O,i
O=C(Nc1nc2n(n1)C(c1c(F)cccc1Cl)C=C(c1ccccc1)N2)c1ccccc1F (stereo not drawn),i
CC(C)CN(C/C=C/c1ccco1)Cc1ccccn1,i
CCc1cccc(N2C(=O)N(Cc3cc(F)cc(F)c3)c3ccccc3S2(=O)=O)c1,+
COC(=O)c1ccc2c(c1)nc(N1CCC(O)(c3ccc(C)cn3)CC1)n2C,i
Cc1cccc(-c2nc3nc(CNC(C)C)cc(=O)n3[nH]2)c1,i
Cc1cc(Nc2ccc(OC(=O)c3ccc(C)c(C)c3)cc2)n2nc(-c3cccnc3)nc2n1,i
CC(C)OCCCNC(=O)C1CCN(c2ccc(-c3cccs3)nn2)CC1,i
Cc1oc(-c2cccs2)nc1CN1CCNC(C(=O)N2CCCC2)C1 (stereo not drawn),i
CC(=O)Nc1c2n(c3ccc(F)cc13)CC(C)(C(=O)NC1CCCC1)N(C1CCC(C)CC1)C2=O (stereo not drawn),i
CN1CCCn2nc(C(=O)N(C)C3Cc4ccccc4C3)cc2C1,i
Cn1cc(CN(Cc2cc3cc4c(cc3[nH]c2=O)OCO4)C2CC2)cn1,i
Cc1ccc(S(=O)(=O)NCc2nc3cccnc3n2C2CCCC2)cc1,+
O=C(O)c1ccccc1-c1nccc(C2CCCC2)n1,i
COc1cccc(Cn2c(CNC(=O)c3cccc(OC)c3)nc3cccnc32)c1,i
